Reference: PubChem BioAssay (NCI)
About 83,000 compounds went through this panel and 20% of them were active in at least one assay; those are over-represented in the sample as a whole.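 Single-dose data. Exposure time 48 hours. Values below 10 considered active.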 Values without a mark were called inactive. Activity calls are given as the source filed them.

Legend:
Test in all cases: NCI-60 one-dose screen, 48 h (100 = growth as untreated, 0 = no growth, -100 = all killed)
Settings in all cases: 10 µM unless noted
SR leukemia = system: SR leukemia
RPMI-8226 leukemia = system: RPMI-8226 leukemia
OVCAR-8 ovarian = system: OVCAR-8 ovarian
OVCAR-5 ovarian = system: OVCAR-5 ovarian
OVCAR-4 ovarian = system: OVCAR-4 ovarian
SK-OV-3 ovarian = system: SK-OV-3 ovarian
IGROV1 ovarian = system: IGROV1 ovarian
OVCAR-3 ovarian = system: OVCAR-3 ovarian
HS 578T breast = system: HS 578T breast
NCI/ADR-RES ovarian = system: NCI/ADR-RES ovarian
T-47D breast = system: T-47D breast
BT-549 breast = system: BT-549 breast
MDA-MB-435 melanoma = system: MDA-MB-435 melanoma
SW-620 colon = system: SW-620 colon
MCF7 breast = system: MCF7 breast
HCT-116 colon = system: HCT-116 colon
HCC-2998 colon = system: HCC-2998 colon
KM12 colon = system: KM12 colon

| SMILES | growth (SR leukemia) | growth (RPMI-8226 leukemia) | growth (OVCAR-8 ovarian) | growth (OVCAR-5 ovarian) | growth (OVCAR-4 ovarian) | growth (SK-OV-3 ovarian) | growth (IGROV1 ovarian) | growth (OVCAR-3 ovarian) | growth (HS 578T breast) | growth (NCI/ADR-RES ovarian) | growth (T-47D breast) | growth (BT-549 breast) | growth (MDA-MB-435 melanoma) | growth (SW-620 colon) | growth (MCF7 breast) | growth (HCT-116 colon) | growth (HCC-2998 colon) | growth (KM12 colon) |
| --- | --- | --- | --- | --- | --- | --- | --- | --- | --- | --- | --- | --- | --- | --- | --- | --- | --- | --- |
| CCOC(=O)c1c(-c2ccc(C)cc2)c(C#N)c(=O)n(-c2cccc(C(F)(F)F)c2)c1N | 102% | 104% | 103% | 93% | 106% | 108% | 107% | 106% | 105% | 109% | 99.9% | 113% | 102% | 101% | 94% | 103% | 107% | 100% |
| C=C1CCC2C3(C)COC(c4ccc(NC(C)=O)cc4)OC3CCC2(C)C1C/C=C1/C(=O)OCC1O (stereo unspecified) | 25.2% | 6.14% (active) | 44.7% | 74.9% | 23.7% | 79.6% | 84.4% | 76.2% | 54% | 36.1% | 29.4% | – | 60.5% | 77.3% | 42.5% | 34.1% | 59.1% | 51.7% |
| Cc1nc2sc(C(=O)Nc3cccc4ncccc34)c(N)c2cc1C(C)O (stereo unspecified) | 22.4% | 75.8% | 86.6% | 96.5% | 91.3% | 69.9% | 74.4% | 54.6% | 63.6% | 88% | 76.2% | 79% | -8.44% (active) | 59.2% | 38.4% | 70.1% | 76.5% | 59.2% |
| Cc1ccc(C(=O)Nc2ccc(CN3CCN(C)CC3)c(C(F)(F)F)c2)cc1C#Cc1cnc(N)cc1C#N | -29.8% (active) | -24.4% (active) | -32.9% (active) | 12.8% | 5.13% (active) | -7.98% (active) | -47.7% (active) | -40.1% (active) | -23.5% (active) | -27.3% (active) | -4.9% (active) | 13.9% | -90.7% (active) | -81.2% (active) | -75.5% (active) | -87% (active) | -77.3% (active) | -69.8% (active) |
